Shiga toxin inh: blocks Shiga toxin action in Vero cells; inhibition, % at 38.7 µM; Vero cells, Shiga toxin protein synthesis inhibition reporter; hit rate 9.2% among 290,000; in the data active = inhibition mostly above about 28%, no sharp cut-off; inactive = mostly below about 43%; note: 0% is about no effect
Lassa entry inh: blocks Lassa virus binding to or entry into cells; Potency, µM (series often up to 37.9 µM), for inactives: at the top dose activity change, negative = inhibition, actives largely listed as inhibitors; hit rate 1.2% among 300,000; Lassa virus pseudotype entry inhibition, cell reporter; AID 540256; calls by dose curve; tested in HEK293 cells; note: potency is the fitted concentration of half-maximal effect; % is set by controls: 0 for no effect and ±100 for the full control effect; nearly all actives have a fitted effect of over 50% in size
MARV entry inh: inhibitors of Marburg virus binding or cell entry | hit rate 1.8% among 300,000 | Marburg virus pseudotyped entry inhibition, cell reporter | Potency, µM (highest dose often 37.8 µM), inactives show at the top dose activity change, negative = inhibition, hits mostly inhibitors; calls by dose curve; tested in HEK293 cells; note: potency is the fitted concentration of half-maximal effect; % is set by controls: 0 for no effect and ±100 for the full control effect
CHX counter: counter-screen for Shiga toxin inhibitors: cycloheximide protein synthesis inhibition | cell reporter, cycloheximide protein synthesis inhibition counterscreen | max response, % | hit rate 12% among 300,000 | AID 2314; in the data active = max response mostly above about 13%, no sharp cut-off; inactive = mostly below about 14%; note: read at 38.3 µM for the half of the compounds with a filed dose; 0% is about no effect
Starred values were filed as active, the others as inactive; ? = inconclusive; nt = no result given; [ ] = another dose, or the depositor's remark. In the library only some 12% were active in any assay of this set; here they are far more common.

SMILES | Shiga toxin inh | Lassa entry inh | MARV entry inh | CHX counter
CC(=O)Nc1cccc(OCCCNC(=O)c2ccc(F)cc2)c1 | 21.1 | nt | nt | 11.9
O=C(Nc1ccccc1O)c1cc(S(=O)(=O)N2CCCC2)ccc1Cl | nt | -28.8%[46.1 µM] | nt | nt
CC1=CCC(C(=O)O)C(C(=O)NC2CCCCC2)C1 (stereo unspecified) | -5.1 | 14.9% | -25.1%[46.1 µM] | -1.8
O=C(c1ccco1)N1CCN(c2cc(N3CCOCC3)c(F)cc2[N+](=O)[O-])CC1 | -2.1 | ? | -13.6%[46.1 µM] | -4.7
Oc1oc(-c2ccc(Br)cc2)nc1/C=N/c1ccccn1 | 120.0* | 2.4% | ? | 54.1*
Cc1cc(C(=O)O/N=C(\N)c2ccc(C(C)(C)C)cc2)no1 | 41.9* | nt | nt | 33.5*
NCC[C@H]1CCC[C@H](CCN)N1 | nt | nt | -3.7% | nt
COc1ccccc1CC(=O)N1CCCc2cc(C)ccc21 | 10.4 | nt | nt | 3.4
C/C(N)=C(/C#N)C(=O)COC(=O)c1ccc(OCC2CCCO2)cc1 (stereo unspecified) | 50.3* | 5.3%[46.1 µM] | ? | 22.2*
Cc1cc(=O)oc(C)c1C(=O)OCC(=O)c1ccc2ccccc2c1 | 52.2* | ? | ? | 29.7*
CCN1C(=NCc2ccccc2)NC(c2cccc(C(F)(F)F)c2)C(C(=O)OC)=C1C (stereo unspecified) | nt | nt | -21.6%[14.2 µM] | nt
COc1cc(C(=O)NCc2nnc(SCC(=O)NCCc3ccccc3)o2)cc(OC)c1OC | 15.9 | -4.6%[46.1 µM] | -6.2%[46.1 µM] | -3.1
Cn1cc(S(=O)(=O)c2ccccc2)c(=O)c2cc(F)c(N3CCN(c4ccccc4)CC3)cc21 | nt | 28.0%[46.1 µM] | nt | nt
COc1ccc(N(CC(=O)NCc2ccccc2)C(=O)Cn2nnc(-c3ccccc3F)n2)cc1OC | -8.3 | ? | 1.7%[46.1 µM] | -1.8
O=C1/C(=C\c2ccc(O)cc2)SC(=S)N1/N=C/c1ccc(O)cc1 | 26.1 | nt | nt | 12.4*
CC(C)(C)c1ccc(/C=C/C(=O)N2CCOCC2)cc1 | 113.2* | -7.0% | ? | 65.5*
CCn1nc(C)cc1C(=O)N1CCCC(C(=O)c2ccc3ccccc3c2)C1 (stereo unspecified) | 9.6 | nt | nt | -0.1
O=C(Nc1ccc(Br)cc1)Nn1cnnc1 | 21.2 | nt | nt | 11.5*
CC(C(=O)Nc1ccc(C#N)cc1)N1CCN(C(=O)C2CC2)CC1 (stereo unspecified) | nt | 8.3% | 2.5% | nt
CN(C)c1ccc(NC(=O)C2(c3cccs3)CCOCC2)cc1 | nt | 2.6%[46.1 µM] | nt | nt
O=C(CSc1ncccn1)N1CCCc2ccccc21 | 27.9 | 5.2% | 22.2%[46.1 µM] | 11.2*
CCOC(=O)c1ccc(NC(=O)CN(c2ccc(C)cc2)S(=O)(=O)c2c(C)noc2C)cc1 | nt | ? | 11.2µM* | nt
COc1ccc(-c2nnc(SCc3ccccn3)n2C)cc1 | 45.3* | 28.8% | 23.7% | 26.4*
Nc1ccc(-c2nc3ccccc3s2)cn1 | 103.6* | nt | ? | 23.5
O=C(/C=C/c1ccccc1Cl)Nc1cccc(O)c1 | 78.4* | nt | nt | 26.0*
SMILES | Shiga toxin inh | Lassa entry inh | MARV entry inh | CHX counter
CC(C)CC(CSc1ccc(Br)cc1)N1CCN(CC(C)C)CCC1=O (stereo unspecified) | 108.3* | nt | nt | 79.7*
Cc1ccc2nc(N(CCCN(C)C)C(=O)c3ccc4c(c3)CCCC4)sc2c1 | -15.4 | ? | ? | -9.5
O=C(/C=C/c1ccccc1Cl)Nc1ccc(Cl)cn1 | 48.1* | 14.1% | 11.3%[46.1 µM] | 22.5
CCOc1ccccc1-n1c(CNc2ccc(F)cc2)nnc1SCC(=O)NCc1ccco1 | 28.5 | -14.1% | ? | 21.6*
O=S(Cc1ccc(Cl)cc1)c1ccccc1 (stereo unspecified) | nt | -9.7%[46.1 µM] | -16.9%[46.1 µM] | nt
Cc1ccc(C)c(NC(=O)CCN2CCN(c3ccccc3F)CC2)c1 | -3.8 | nt | nt | -5.4
CCCC(=O)c1c[nH]c(C(=O)NCCc2ccccn2)c1 | 39.7 | -7.5% | ? | 15.8*
O=C1CCC(=O)N1CCSC(=S)N1CCSCC1 | 59.8* | 19.8% | 9.4%[46.1 µM] | 14.0*
c1ccc(-c2ccc(OCCCn3cncn3)cc2)cc1 | 60.9* | 0.3% | ? | 40.6*
COc1cc(NC(=O)NCc2ccncc2)cc(OC)c1OC | -4.9 | 6.3% | 21.6% | 4.6
O=C(O)CCNc1ccc2c(c1)OCCO2 | 73.0* | 1.8% | ? | 42.1*
C[C@H]1Cc2c(-c3ccccc3)nc3c(c2CO1)CN(C(=O)NCc1ccco1)CC3 | nt | nt | 9.3%[14.2 µM] | nt
CCCCCCCSc1nnc(N)s1 | 43.9* | 7.9% | ? | 14.4*
CC(=O)Nc1ccc(N/C=C(\C=O)c2nc3ccccc3o2)cc1 | -11.5 | -11.9% | -3.9%[46.1 µM] | 14.1

Source: PubChem (National Center for Advancing Translational Sciences (NCATS))
